ROC1-CUL1 inh = human ROC1-CUL1 E3 ligase inhibition. P62877+Q13616. in vitro K48 di-Ub FRET, acceptor:donor ratio, 45 min. inhibition, % at 10 µM. 0.6% of 140,000 active. AID 1347404; in the data active = inhibition above about 25%
Target sequence (P62877 whole entry, looked up): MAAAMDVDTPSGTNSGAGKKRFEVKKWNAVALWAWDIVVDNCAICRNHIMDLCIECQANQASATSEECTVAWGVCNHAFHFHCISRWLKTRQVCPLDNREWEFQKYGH
Target sequence (Q13616 whole entry, looked up): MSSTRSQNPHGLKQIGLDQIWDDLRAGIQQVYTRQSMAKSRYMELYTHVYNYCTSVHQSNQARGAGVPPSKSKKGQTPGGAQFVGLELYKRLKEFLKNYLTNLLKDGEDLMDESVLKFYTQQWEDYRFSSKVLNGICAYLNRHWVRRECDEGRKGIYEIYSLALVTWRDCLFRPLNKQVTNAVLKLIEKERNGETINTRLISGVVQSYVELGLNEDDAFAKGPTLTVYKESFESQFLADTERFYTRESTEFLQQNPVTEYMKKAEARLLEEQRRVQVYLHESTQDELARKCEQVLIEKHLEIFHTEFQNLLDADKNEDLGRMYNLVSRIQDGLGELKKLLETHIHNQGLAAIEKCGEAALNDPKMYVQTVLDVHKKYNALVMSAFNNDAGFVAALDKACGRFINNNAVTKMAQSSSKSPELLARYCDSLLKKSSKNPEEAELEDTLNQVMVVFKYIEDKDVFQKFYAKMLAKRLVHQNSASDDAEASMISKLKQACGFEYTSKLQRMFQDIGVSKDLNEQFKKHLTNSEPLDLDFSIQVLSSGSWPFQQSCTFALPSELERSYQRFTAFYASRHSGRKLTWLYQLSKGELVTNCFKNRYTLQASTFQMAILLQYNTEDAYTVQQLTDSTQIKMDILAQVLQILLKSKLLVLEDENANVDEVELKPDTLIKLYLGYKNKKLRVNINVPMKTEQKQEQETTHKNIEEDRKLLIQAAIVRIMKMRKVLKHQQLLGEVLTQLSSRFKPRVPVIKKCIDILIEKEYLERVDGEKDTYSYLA
* hit, by the source's call. Many of the other results were omitted from the sample, so hits are more common in it than they were.

SMILES	ROC1-CUL1 inh
COc1ccc(NC(=O)CSc2ncc3c(n2)-c2cc(Cl)ccc2N(Cc2ccccc2F)S3(=O)=O)cc1	44.8*
CC(=O)N(C)c1ccc(Br)cc1C(=O)O	4.6
COc1ccc(Cn2c(C)cn3c4c(=O)[nH]c(=O)n(C)c4nc23)cc1	-2.4
O=C1Nc2c(cc([N+](=O)[O-])cc2[N+](=O)[O-])C(=O)C1(Cl)Cl	21.2
COc1ccc(N=Cc2cc3c(cc2O)OC(=N)C(C#N)C3c2cccc(F)c2)cc1 (configuration not stated)	-2.7
CC(C(=O)O)N1C(=O)/C(=C/c2ccc3c(c2)OCO3)SC1=S (configuration not stated)	2.8
O=C1N(c2ccccc2)N=C(c2ccccc2)C1(Br)Br	60.1*
CC(C)C(=O)N1CCN(Cc2cccc(F)c2)CC1	-4.8
O=C1NN(c2ccc(Cl)c(Cl)c2)C(=O)/C1=C/c1ccc(Cl)cc1Cl	13.1
C[N+]1(c2ccccc2)CCC(N)=N1 (configuration not stated)	-1.9
COc1ccc2c(c1)CCc1cnc(-n3ncc(C(=O)NCC(C)(C)N4CCOCC4)c3C)nc1-2	-3.4
COC(=O)NNc1ccnc2cc(Cl)ccc12	0.8
CCC(C)n1c(=N)c(C(=O)NCc2ccccc2)cc2c(=O)n3cc(C)ccc3nc21 (configuration not stated)	-1.5
CCOC(=O)c1cc(-c2ccc([N+](=O)[O-])cc2)n(NC(=O)COc2ccccc2C)c1C	0.1
Cc1ccc(F)cc1NC(=O)COC(=O)C12CC3CC(CC(C3)C1)C2	2.4
COc1cc(C(=O)Oc2ccccc2C(C)=O)cc(OC)c1OC	-6.3
CCOC(=O)C1=C(C)N=c2s/c(=C\c3cc(Br)c(O)c(OC)c3)c(=O)n2C1c1ccc(OC)cc1 (configuration not stated)	53.2*
Cc1ccc(-c2c(CN3CCN(c4cccc(C)c4)C(C)C3)csc2C)cc1 (configuration not stated)	-7.5
O=C1c2ccccc2-c2c1c(O)c(O)c(-c1ccccc1)c2-c1ccccc1	102.1*
CSc1ccc(C2N(c3ccc(C)cc3)CCN2c2ccc(C)cc2)cc1	-15.8
CCOC(=O)C1=C(C)N=c2s/c(=C/c3ccoc3)c(=O)n2C1c1ccc(OC)cc1 (configuration not stated)	9.0
O=C1/C(=C\c2cccc(O)c2)SC(=S)N1c1ccccc1	4.1
Cc1c(N2C(=O)/C(=C/c3ccc(Cl)cc3Cl)SC2=S)c(=O)n(-c2ccccc2)n1C	-2.3
CC(=O)c1cc2c3c(c1)C1C=CCC1C(c1ccc([N+](=O)[O-])cc1)N3CC1CC=CC21 (configuration not stated)	-1.8
COc1ccc(/C=C/c2nnc(COc3ccc(Br)cc3)o2)cc1	-2.3
SMILES	ROC1-CUL1 inh
C=CCN1C(=O)/C(=C\c2ccc(N(C)C)cc2)N=C1SCC(=O)Nc1ccccc1	12.5
Cc1ccccc1N1C(=O)/C(=C/c2cc(Cl)cc(Cl)c2O)C(=O)NC1=S	7.1
Cc1ccc(C2C(C(=O)c3cc4ccccc4o3)C(=O)C(=O)N2c2nnc(SCc3cccc4ccccc34)s2)cc1 (configuration not stated)	-9.3
CC(OC1CC(=O)CC2C(=O)c3c(O)ccc(O)c3C(=O)C12)c1ccc2ccccc2c1 (configuration not stated)	97.2*
CCOC(=O)c1c(Cl)cc(C)nc1Cl	6.2
CCc1nnc(NC(=O)COC)s1	2.1
CC(C)C(=O)Nc1ccccc1C(=O)Nc1ccc(C(=O)O)cc1	-5.8
CCOC(=O)C1=C(C)N=c2s/c(=C/c3ccc(O)cc3)c(=O)n2C1c1cc(OC)ccc1OC (configuration not stated)	-2.6
C=CCC(=O)N(Cc1cccnc1)CC1CCCN(C2CCCCC2)C1 (configuration not stated)	10.4
CCCOc1ccc(C2C(C(=O)c3ccc(OC)c(OC)c3)C(=O)C(=O)N2Cc2cccnc2)cc1 (configuration not stated)	-4.2
O=C(COC(=O)c1ccccc1C(=O)OCC(=O)c1ccc(Cl)cc1)c1ccc(Cl)cc1	7.1
CCN(Cc1ccncc1)C(=O)c1cc(Cn2c(C)nc3ccccc32)[nH]n1	0.9
COc1ccc(/C=C2/SC(=Nc3cccc(C)c3)NC2=O)c(OC)c1	-21.0
Cc1nc2ccccn2c1CN(C)C(=O)c1cc(COc2ccc(F)cc2F)on1	-3.3
CCOc1cc(C2c3c(n[nH]c3-c3ccc4c(c3)OCO4)OC(=N)C2C#N)ccc1OC(=O)c1ccco1 (configuration not stated)	7.7
Cn1ccnc1Sc1ccc([N+](=O)[O-])c(Sc2nccn2C)n1	2.9
CC1(Nc2ccccc2)C(=O)c2ccccc2C1=O	2.5
O=C(O)c1sccc1-c1ccsc1	6.8
COc1ccc(NC(=O)CCC(C(C)=O)[N+](=O)[O-])cc1 (configuration not stated)	6.8
Cc1nnc(SCC2=NC(=Nc3nc(C)c4ccccc4n3)NC(=O)C2)s1	-3.9
CC(=O)NS(=O)(=O)c1ccc(Br)cc1	-2.6
Cc1nn(-c2nnc(-n3nc(C)c(Cl)c3C)nn2)c(C)c1Cl	2.6
O=C1NN(c2ccc(Cl)cc2)C(=O)/C1=C/c1ccc(O)cc1	2.0
Cc1ccc(NC(=S)NC(=O)c2ccc(F)cc2)cc1C	0.4
O=C1NN(c2cccc(F)c2)C(=O)/C1=C\c1ccc(-c2ccc(C(=O)O)cc2)o1	5.6
SMILES	ROC1-CUL1 inh
CC(CN1CCOCC1)OC(=O)c1cc2ccccc2o1 (configuration not stated)	-5.3
COc1ccc(-c2cc(C(F)(F)F)nc(SCCC(=O)NCC3CCCO3)n2)cc1 (configuration not stated)	-3.1
Cn1c(SCc2ccc(F)cc2)nc2ccccc2c1=O	-2.7
CN1CCc2nc3sc(C(=O)Nc4ccc(C(F)(F)F)cc4)c(N)c3cc2C1	-5.8
Cc1ccc(C(=O)O)cc1-c1ccc(/C=C2\SC(=O)N(Cc3ccccc3F)C2=O)o1	50.2*
O=c1[nH]c(-c2cccc(Cl)c2Cl)nc2sc3c(c12)CCCCCC3	-11.6
CO/C=C\C=C/c1nnn(-c2ccc(Cl)cc2)n1	38.0*
CC(C)c1ccc(Oc2ncnc3sc4c(c23)CCCC4)cc1	2.7
CN(C(=S)NC(=O)c1ccccc1Br)c1ccccc1	-2.3
CCc1ccc(N2NC(=O)/C(=C/c3ccc(-c4ccccc4F)o3)C2=O)cc1	-1.2
COc1cc(/C=C2\C(=O)NN(c3ccccc3)C2=O)cc(Br)c1OCCCOc1ccc(Cl)cc1	55.3*
Cn1nnnc1Sc1ccc([N+](=O)[O-])c(Sc2nnnn2C)n1	32.1*
O=C(O)c1cccc(-c2ccc(-c3nc4sc5c(c4c(=O)[nH]3)CCCC5)o2)c1	97.4*
O=C(CSc1ncnc2c1cnn2CCO)N1CCOCC1	-4.0
COc1cc(/C=N\NC(=O)C2COc3ccccc3O2)cc(Br)c1OC (configuration not stated)	9.1
Nc1ccc(/C=C/c2ccc(Nc3nc(Nc4ccccc4)nc(N4CCOCC4)n3)cc2S(=O)(=O)O)c(S(=O)(=O)O)c1	37.2*
O=C(CSc1nc(-c2ccccc2)c(-c2ccccc2)[nH]1)c1ccc(O)c(O)c1O	101.4*
O=C1C(=O)N(c2ccccc2)N=C(c2ccccc2)C1C(=O)c1ccccc1 (configuration not stated)	-1.3
C(=C1/SCc2nc3ccccc3nc21)/c1ccsc1	8.5
CCCN1C(=O)/C(=C/c2cc(-c3ccccc3)n(-c3ccc(C(=O)OCC)cc3)c2-c2ccccc2)C(=O)N(c2ccccc2)C1=S	18.1

High-throughput results (PubChem)
